Experimental data from the supplement of paper PMC10849652.
The full data set covers some 8,800 targets. This sample favours those with a hit. About 0.5% of all pairs of compound and target were hits. Unmarked numbers belong to inactive results.

Columns and labels:
Experiment in all cases: log2 fold change, soluble protein after heating vs DMSO (PISA); higher = thermal stabilisation; K562 lysate, 10 uM; active = over 0.2 and 3.5 SD of the protein, either way, in both replicates (recomputed)
erlotinib = compound: C#Cc1cccc(Nc2ncnc3cc(OCCOC)c(OCCOC)cc23)c1 [erlotinib]
How it was run: (§1)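 A 30 min treatment with 10 μM compound was applied to crude K562 extract at 1 mg/mL protein in PBS pH 7.4 with 1 mM MgCl2. Heating for 3 min spanned 48°C-58°C, after which aliquots were pooled, adjusted to 0.5% NP-40 at 4°C and spun at 21,000xg for 90 min. TMTpro 16plex LC-MS/MS of the supernatant, with channel sums equalised, gave values recorded as log-two fold change in thermal stability against solvent controls, from duplicates.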

[1] = compound: C/C(=N\NC(=O)C1=CC(=CC=C1)S(=O)(=O)N2CCOCC2)/C3=C(C=CC(=C3)Cl)O
How it was run: as §1

[2] = compound: C1=CC(=CC=C1C2=NC3=C(N2)C=C(C=C3)C(=O)N)OC4=CC=C(C=C4)Cl
How it was run: as §1

[3] = compound: C1=CC2=C(C=CC(=C2)/C=C\3/C(=O)NC(=NCC4=CC=CS4)S3)N=C1
How it was run: as §1

[4] = compound: C1=CC2=NC=CN=C2C=C1/C=C/3\C(=O)NC(=O)S3
How it was run: as §1

[5] = compound: C1=CC=C(C=C1)C2=NC(=C(N2)C3=CC=NC=C3)C4=CC(=C(C=C4)Cl)O
How it was run: as §1

[6] = compound: C1=CC=C2C(=C1)C3=NNC4=CC=CC(=C43)C2=O
How it was run: as §1

[7] = compound: C1CCN(C1)C(=O)NC2=CC=CC(=C2)NC3=NC=C(C(=N3)NCCC4=CN=CN4)Br
How it was run: as §1

[8] = compound: C1CN(CCC1(CC2=CC=C(C=C2)Cl)N)C3=NC=NC4=C3C=CN4
How it was run: as §1

IRAK-1-4 Inhibitor I = compound: C1COCCN1CCN2C3=CC=CC=C3N=C2NC(=O)C4=CC(=CC=C4)[N+](=O)[O-] [IRAK-1-4 Inhibitor I]
How it was run: as §1

ibrutinib = compound: C=CC(=O)N1CCC[C@@H](n2nc(-c3ccc(Oc4ccccc4)cc3)c3c(N)ncnc32)C1 [ibrutinib]
How it was run: as §1

[9] = compound: CC(=O)c1cnc2ccc(-c3cc(Cl)c(O)c(Cl)c3)nc2c1N[C@H]1CC[C@H](CN(C)C)CC1
How it was run: as §1

ralimetinib = compound: CC(C)(C)Cn1c(N)nc2ccc(-c3[nH]c(C(C)(C)C)nc3-c3ccc(F)cc3)nc21 [ralimetinib]
How it was run: as §1

[10] = compound: CC(C)(O)CC(=O)NCCn1ccc2ncnc(Nc3ccc(Oc4cccc(C(F)(F)F)c4)c(Cl)c3)c21
How it was run: as §1

[11] = compound: CC(C)C1=C2N=C(C=C(N2N=C1)NCC3=CC=CC=C3)NCCCCCCN
How it was run: as §1

[12] = compound: CC1=C(C(CC(=O)N1)C2=CC=C(C=C2)C(F)(F)F)C(=O)NC3=C(C=C4C(=C3)C=NN4)F
How it was run: as §1

[13] = compound: CC1=C(C2=C(C=C1)C(=O)C3=CC=CC=C3N2CCCN)C
How it was run: as §1

[14] = compound: CC1=C(C=C(C=C1)NC(=O)C2=CC(=CC=C2)C(C)(C)C#N)NC3=CC4=C(C=C3)N=CN(C4=O)C
How it was run: as §1

[15] = compound: CC1=C(C=C(C=C1)NC(=O)C2=CC(=CC=C2)N(C)C)NC(=O)C3=CC=C(C=C3)O
How it was run: as §1

[16] = compound: CC1=CC=C(C=C1)SC2=C3C=C(SC3=CN=C2)C(=O)N
How it was run: as §1

Sequence of UniProt Q14103 (Q14103 whole entry, looked up): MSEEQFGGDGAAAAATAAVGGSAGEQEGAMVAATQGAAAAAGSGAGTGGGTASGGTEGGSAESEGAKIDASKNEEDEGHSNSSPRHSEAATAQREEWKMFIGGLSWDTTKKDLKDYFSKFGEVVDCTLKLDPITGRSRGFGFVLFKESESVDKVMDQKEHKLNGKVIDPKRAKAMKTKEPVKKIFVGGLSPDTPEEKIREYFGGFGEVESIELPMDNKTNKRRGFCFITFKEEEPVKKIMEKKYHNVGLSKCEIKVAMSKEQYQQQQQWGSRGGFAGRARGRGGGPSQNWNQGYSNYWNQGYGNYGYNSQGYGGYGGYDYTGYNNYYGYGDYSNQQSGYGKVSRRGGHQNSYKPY
Sequence of UniProt P23677 (P23677 whole entry, looked up): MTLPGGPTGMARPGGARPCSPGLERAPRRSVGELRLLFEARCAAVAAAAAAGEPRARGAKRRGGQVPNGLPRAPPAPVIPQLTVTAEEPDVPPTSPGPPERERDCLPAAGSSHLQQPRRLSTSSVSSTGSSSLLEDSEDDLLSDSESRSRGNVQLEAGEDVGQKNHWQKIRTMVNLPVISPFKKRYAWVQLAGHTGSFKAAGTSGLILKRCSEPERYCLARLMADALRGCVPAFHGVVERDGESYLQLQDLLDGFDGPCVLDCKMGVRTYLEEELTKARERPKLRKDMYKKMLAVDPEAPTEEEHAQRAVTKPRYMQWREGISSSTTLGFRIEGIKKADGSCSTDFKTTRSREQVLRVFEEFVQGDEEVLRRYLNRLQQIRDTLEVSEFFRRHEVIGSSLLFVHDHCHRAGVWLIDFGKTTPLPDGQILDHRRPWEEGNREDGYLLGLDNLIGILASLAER
Sequence of UniProt Q9H4A5 (Q9H4A5 whole entry, looked up): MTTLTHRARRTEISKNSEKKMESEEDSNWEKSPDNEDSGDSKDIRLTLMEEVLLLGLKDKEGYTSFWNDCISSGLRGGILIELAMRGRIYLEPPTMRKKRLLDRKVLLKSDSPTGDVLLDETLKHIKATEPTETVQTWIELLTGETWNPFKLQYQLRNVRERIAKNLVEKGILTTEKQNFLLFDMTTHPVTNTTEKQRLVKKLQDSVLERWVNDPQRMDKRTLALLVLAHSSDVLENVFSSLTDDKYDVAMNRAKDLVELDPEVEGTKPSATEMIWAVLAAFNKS
Sequence of UniProt Q1KMD3 (Q1KMD3 whole entry, looked up): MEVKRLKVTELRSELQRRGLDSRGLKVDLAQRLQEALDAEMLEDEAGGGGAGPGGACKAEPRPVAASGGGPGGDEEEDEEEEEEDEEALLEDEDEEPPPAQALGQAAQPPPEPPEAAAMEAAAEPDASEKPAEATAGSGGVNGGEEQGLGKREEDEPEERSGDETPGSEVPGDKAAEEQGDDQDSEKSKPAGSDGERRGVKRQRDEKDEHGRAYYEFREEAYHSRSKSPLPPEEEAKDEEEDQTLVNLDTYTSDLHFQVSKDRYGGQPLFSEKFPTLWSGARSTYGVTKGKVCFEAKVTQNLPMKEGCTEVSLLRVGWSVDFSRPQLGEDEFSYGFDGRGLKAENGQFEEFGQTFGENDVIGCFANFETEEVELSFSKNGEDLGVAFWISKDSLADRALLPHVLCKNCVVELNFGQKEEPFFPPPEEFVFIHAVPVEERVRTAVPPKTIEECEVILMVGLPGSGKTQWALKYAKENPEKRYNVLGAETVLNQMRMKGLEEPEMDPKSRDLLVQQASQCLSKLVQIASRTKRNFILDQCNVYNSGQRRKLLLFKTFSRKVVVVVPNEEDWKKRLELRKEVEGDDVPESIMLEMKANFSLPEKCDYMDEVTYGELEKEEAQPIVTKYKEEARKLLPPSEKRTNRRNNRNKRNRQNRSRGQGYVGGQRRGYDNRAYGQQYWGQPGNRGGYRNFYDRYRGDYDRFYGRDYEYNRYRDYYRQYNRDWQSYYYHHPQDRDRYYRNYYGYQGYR
Sequence of UniProt Q6AI08 (Q6AI08 whole entry, looked up): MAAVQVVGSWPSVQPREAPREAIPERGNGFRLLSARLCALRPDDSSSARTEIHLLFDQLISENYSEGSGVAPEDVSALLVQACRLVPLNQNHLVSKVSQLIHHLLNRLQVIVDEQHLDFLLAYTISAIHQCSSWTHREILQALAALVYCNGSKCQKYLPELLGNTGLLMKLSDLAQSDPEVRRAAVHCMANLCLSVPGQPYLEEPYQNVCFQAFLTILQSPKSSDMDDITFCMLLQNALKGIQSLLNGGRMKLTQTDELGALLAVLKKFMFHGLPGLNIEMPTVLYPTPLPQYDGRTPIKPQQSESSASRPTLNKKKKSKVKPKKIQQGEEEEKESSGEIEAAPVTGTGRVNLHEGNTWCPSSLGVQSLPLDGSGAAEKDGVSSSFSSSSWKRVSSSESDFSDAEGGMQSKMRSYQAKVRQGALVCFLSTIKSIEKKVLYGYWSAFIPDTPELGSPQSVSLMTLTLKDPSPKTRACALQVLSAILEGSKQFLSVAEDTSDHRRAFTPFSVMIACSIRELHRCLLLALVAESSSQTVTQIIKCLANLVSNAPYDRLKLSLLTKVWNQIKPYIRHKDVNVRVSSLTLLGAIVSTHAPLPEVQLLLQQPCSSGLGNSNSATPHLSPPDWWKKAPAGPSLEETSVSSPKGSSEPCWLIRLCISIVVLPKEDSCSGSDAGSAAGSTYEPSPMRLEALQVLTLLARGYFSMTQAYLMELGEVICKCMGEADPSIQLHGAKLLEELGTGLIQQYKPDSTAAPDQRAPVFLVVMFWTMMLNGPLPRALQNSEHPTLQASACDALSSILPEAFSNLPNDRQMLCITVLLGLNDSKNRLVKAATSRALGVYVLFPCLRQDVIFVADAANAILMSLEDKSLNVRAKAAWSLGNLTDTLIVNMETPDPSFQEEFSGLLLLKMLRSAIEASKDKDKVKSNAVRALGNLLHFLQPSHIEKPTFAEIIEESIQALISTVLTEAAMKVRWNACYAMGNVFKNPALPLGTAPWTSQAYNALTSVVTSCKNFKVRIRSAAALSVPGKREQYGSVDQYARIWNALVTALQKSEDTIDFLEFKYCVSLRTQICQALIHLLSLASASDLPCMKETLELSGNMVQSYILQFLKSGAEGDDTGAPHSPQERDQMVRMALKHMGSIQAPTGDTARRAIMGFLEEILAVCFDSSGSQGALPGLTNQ
Sequence of UniProt Q9BX10 (Q9BX10 whole entry, looked up): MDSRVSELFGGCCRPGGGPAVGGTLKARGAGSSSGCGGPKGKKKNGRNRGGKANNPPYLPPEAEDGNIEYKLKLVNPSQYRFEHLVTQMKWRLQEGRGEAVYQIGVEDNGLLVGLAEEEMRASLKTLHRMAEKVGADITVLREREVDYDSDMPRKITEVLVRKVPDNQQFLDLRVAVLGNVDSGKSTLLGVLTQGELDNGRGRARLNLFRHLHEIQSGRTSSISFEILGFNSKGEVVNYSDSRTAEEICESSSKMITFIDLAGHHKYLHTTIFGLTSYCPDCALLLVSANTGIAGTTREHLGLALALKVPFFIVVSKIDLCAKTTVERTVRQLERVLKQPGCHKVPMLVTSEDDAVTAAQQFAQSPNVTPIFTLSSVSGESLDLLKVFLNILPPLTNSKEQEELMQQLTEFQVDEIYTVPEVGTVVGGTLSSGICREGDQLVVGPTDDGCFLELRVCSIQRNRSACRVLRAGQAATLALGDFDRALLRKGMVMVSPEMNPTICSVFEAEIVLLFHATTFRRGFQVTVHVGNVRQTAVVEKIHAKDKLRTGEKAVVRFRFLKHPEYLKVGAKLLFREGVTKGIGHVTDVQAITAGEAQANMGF
Sequence of UniProt Q13418 (Q13418 whole entry, looked up): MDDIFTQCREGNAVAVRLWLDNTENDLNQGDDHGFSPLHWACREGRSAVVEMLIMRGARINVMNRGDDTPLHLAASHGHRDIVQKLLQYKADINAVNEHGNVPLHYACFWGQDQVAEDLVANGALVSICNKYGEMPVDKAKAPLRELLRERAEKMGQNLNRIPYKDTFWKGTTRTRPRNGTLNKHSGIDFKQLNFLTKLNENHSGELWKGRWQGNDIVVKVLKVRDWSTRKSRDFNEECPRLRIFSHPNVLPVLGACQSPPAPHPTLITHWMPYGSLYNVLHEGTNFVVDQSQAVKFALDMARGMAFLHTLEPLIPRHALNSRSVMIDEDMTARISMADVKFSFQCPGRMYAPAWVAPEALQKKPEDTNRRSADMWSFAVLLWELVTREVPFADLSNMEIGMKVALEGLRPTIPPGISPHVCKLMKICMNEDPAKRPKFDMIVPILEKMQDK
Sequence of UniProt Q53T59 (Q53T59 whole entry, looked up): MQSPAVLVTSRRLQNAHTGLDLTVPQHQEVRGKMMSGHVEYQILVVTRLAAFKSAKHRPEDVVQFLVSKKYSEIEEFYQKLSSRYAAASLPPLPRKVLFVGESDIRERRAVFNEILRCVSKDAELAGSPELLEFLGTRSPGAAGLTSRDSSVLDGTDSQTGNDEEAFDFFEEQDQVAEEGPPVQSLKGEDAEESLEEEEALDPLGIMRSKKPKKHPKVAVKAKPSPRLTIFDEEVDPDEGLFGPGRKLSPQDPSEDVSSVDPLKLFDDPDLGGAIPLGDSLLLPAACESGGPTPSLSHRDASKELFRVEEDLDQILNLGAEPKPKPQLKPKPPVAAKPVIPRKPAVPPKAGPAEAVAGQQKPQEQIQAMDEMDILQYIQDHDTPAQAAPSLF
Sequence of UniProt Q16836 (Q16836 whole entry, looked up): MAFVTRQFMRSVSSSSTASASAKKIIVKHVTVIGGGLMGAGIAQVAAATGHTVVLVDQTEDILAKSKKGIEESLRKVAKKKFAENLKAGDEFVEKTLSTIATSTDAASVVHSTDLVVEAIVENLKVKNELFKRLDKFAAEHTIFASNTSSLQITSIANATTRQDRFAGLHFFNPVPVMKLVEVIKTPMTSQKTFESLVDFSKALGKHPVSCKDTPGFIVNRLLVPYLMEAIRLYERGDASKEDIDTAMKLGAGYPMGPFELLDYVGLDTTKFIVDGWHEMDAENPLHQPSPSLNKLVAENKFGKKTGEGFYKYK

Row | Target | log2 fold change (erlotinib) | log2 fold change [1] | log2 fold change [2] | log2 fold change [3] | log2 fold change [4] | log2 fold change [5] | log2 fold change [6] | log2 fold change [7] | log2 fold change [8] | log2 fold change (IRAK-1-4 Inhibitor I) | log2 fold change (ibrutinib) | log2 fold change [9] | log2 fold change (ralimetinib) | log2 fold change [10] | log2 fold change [11] | log2 fold change [12] | log2 fold change [13] | log2 fold change [14] | log2 fold change [15] | log2 fold change [16]
1 | HS1BP3 (UniProt Q53T59) | -0.019 | -0.04 | 0.007 | -0.013 | -0.027 | -0.031 | 0.029 | -0.022 | 0.01 | 0.01 | -0.01 | 0.001 | 0.017 | 0 | -0.013 | 0.005 | 0.056 | 0.016 | -0.005 | -0.013
2 | IMMT (UniProt Q16891) | 0.008 | 0.058 | -0.176 | 0.035 | 0.024 | -0.001 | -0.031 | 0.016 | -0.026 | -0.007 | -0.015 | 0.006 | -0.018 | -0.045 | -0.017 | -0.007 | 0.038 | 0.003 | 0.011 | 0.031
3 | HADH isoform 2 (UniProt Q16836) | -0.052 | 0.065 | 0.023 | 0.08 | -0.03 | 0.003 | -0.015 | -0.015 | -0.028 | 0.008 | -0.004 | 0.02 | -0.023 | -0.011 | -0.036 | 0.013 | -0.045 | -0.039 | 0.028 | 0.004
4 | HDAC3 (UniProt O15379) | 0.061 | -0.035 | 0.056 | -0.008 | -0.001 | 0.01 | 0.019 | -0.017 | 0.029 | 0.028 | -0.004 | 0 | 0.043 | 0.018 | -0.029 | -0.03 | 0 | -0.003 | -0.082 | -0.007
5 | IL18R1 (UniProt Q13478) | -0.029 | -0.493 | -0.136 | 0.147 | 0.041 | 0.152 | 0.079 | -0.155 | 0.058 | -0.043 | -0.177 | 0.117 | -0.261 | -0.463 | 0.053 | -0.066 | -0.031 | 0.061 | 0.15 | 0.097
6 | GON4L (UniProt Q3T8J9) | -0.003 | 0.016 | 0.061 | -0.038 | -0.074 | 0.053 | 0.057 | 0.026 | -0.052 | -0.039 | 0.026 | 0.022 | 0.029 | -0.042 | -0.04 | -0.02 | -0.017 | 0.01 | 0.002 | -0.044
7 | HNRNPD isoform 3 (UniProt Q14103) | -0.056 | -0.133 | -0.1 | -0.181 | -0.036 | -0.11 | 0.021 | 0.108 | -0.043 | -0.057 | -0.081 | -0.065 | -0.046 | 0.104 | -0.026 | -0.096 | -0.052 | 0 | 0.036 | -0.007
8 | KCT2 (UniProt Q8NC54) | -0.05 | 0.098 | 0.041 | 0.017 | 0.055 | 0 | -0.026 | 0.021 | 0.01 | 0.031 | 0.025 | 0.018 | 0.038 | -0.076 | -0.015 | 0.008 | -0.034 | -0.025 | 0.004 | -0.024
9 | HNRNPUL2 (UniProt Q1KMD3) | -0.006 | -0.002 | 0.02 | -0.004 | -0.035 | -0.006 | -0.014 | -0.001 | -0.022 | -0.003 | -0.019 | -0.674 (active) | -0.018 | -0.02 | 0.021 | -0.022 | -0.03 | 0.011 | 0.032 | 0
10 | HAUS8 (UniProt Q9BT25) | 0.007 | -0.007 | 0.007 | 0.016 | -0.06 | -0.029 | 0.142 | 0.001 | 0.062 | 0.015 | 0.049 | -0.01 | 0.054 | 0.011 | -0.012 | -0.044 | -0.062 | 0.003 | 0.033 | 0.036
11 | GTPBP2 (UniProt Q9BX10) | -0.008 | -0.051 | -0.05 | -0.002 | -0.011 | 0.02 | -0.032 | -0.058 | -0.017 | 0.023 | 0.008 | -0.123 | 0.042 | -0.035 | 0 | 0.004 | -0.018 | 0 | 0.047 | -0.032
12 | HMGCS1 (UniProt Q01581) | -0.003 | -0.035 | 0.006 | -0.001 | -0.005 | 0.014 | 0.004 | 0.003 | 0.012 | -0.009 | -0.012 | -0.006 | 0.012 | -0.01 | -0.001 | -0.011 | 0.013 | -0.001 | 0.006 | 0.015
13 | ILK (UniProt Q13418) | 0.112 | 0.025 | 0.019 | 0.012 | 0.002 | -0.018 | -0.04 | 0.029 | -0.035 | 0.045 | 0.017 | 0.006 | 0 | -0.022 | -0.007 | 0.013 | -0.02 | 0.049 | -0.001 | 0.057
14 | ITPKA (UniProt P23677) | 0.021 | -0.042 | 0.041 | 0.043 | 0.006 | 0.046 | 0.006 | -0.07 | 0.011 | -0.013 | 0.043 | -0.009 | 0.007 | -0.044 | 0.011 | 0.023 | 0.002 | -0.012 | 0.022 | 0.026
15 | HEATR6 (UniProt Q6AI08) | -0.033 | 0.024 | -0.002 | 0.022 | 0.085 | -0.006 | -0.026 | -0.03 | -0.007 | -0.028 | 0.045 | -0.036 | 0.064 | -0.031 | -0.051 | 0.033 | -0.069 | -0.004 | 0.083 | -0.009
16 | GOLPH3L (UniProt Q9H4A5) | 0.028 | -0.003 | 0.012 | 0.07 | -0.03 | 0.092 | -0.085 | 0.005 | 0.03 | 0.023 | 0.058 | 0.005 | -0.058 | 0.071 | 0.009 | -0.042 | -0.01 | 0.114 | -0.029 | 0.006
